In PubChem BioAssay (NCATS):
Values joined by “and” are separate entries in the source; they are usually repeats but may differ in a detail not shown here. Equal values may be shown once. Values without a mark were called inactive. Results filed as inconclusive are left out. Entries that show only a call come without a potency. Active and inactive are the calls of the source. Unless noted, calls follow the shape of the dose curve; as a rule, active = well fitted curve in the direction sought with a large enough effect; inconclusive = small, poorly fitted or top-dose-only effect, or another doubt; inactive = no such curve, though single readings can be large; an effect the other way counts as inactive or inconclusive.

Legend:
[1] = qHTS Assay for Identification of Small Molecule Antagonists for Thrombopoietin (TPO) Signaling Pathway (AID 918); details: TPO-dependent cell signaling reporter, antagonist mode; also: potency is read from the fitted curve at half-maximal effect; nearly all actives have a fitted effect of over 60% in size
Summary of the method: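 Murine Ba/F3 cells expressing human TPO receptor and a Glycoprotein IIb promoter-luciferase reporter, IL-3-starved overnight, treated with compound plus TPO at EC50 (26 pM final). After 24 h at 37 C, luminescence read to detect inhibitors.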

[2] = Cell Viability - LYMP2-001 (AID 921); details: LYMP2-001 lymphoblastoid cell viability; series mostly up to 92.2 µM; also: nearly all actives have a fitted effect of over 70% in size
Summary of the method: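 Steps: seed 2500 lymphoblastoid cells/well; 5 hr, 37 C; add compound; 24 hr, 37 C; CellTiter-Glo reagent, 30 min room temperature; read luminescence. Concentration-response modeled by Hill equation for AC50.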

[3] = molecular target: Muscarinic acetylcholine receptor M1 (Rattus norvegicus) (UniProt P08482); test: qHTS Assay for Antagonists of Acetylcholine Muscarinic M1 Receptor: Measurement of IP-One Response (AID 944); details: CHO-M1 cells, IP-One HTRF, antagonist mode; series mostly up to 46.1 µM; also: nearly all actives have a fitted effect of over 75% in size; also: potency is read from the fitted curve at half-maximal effect
Muscarinic acetylcholine receptor M1 (Rattus norvegicus), sequence (P08482 whole entry, looked up): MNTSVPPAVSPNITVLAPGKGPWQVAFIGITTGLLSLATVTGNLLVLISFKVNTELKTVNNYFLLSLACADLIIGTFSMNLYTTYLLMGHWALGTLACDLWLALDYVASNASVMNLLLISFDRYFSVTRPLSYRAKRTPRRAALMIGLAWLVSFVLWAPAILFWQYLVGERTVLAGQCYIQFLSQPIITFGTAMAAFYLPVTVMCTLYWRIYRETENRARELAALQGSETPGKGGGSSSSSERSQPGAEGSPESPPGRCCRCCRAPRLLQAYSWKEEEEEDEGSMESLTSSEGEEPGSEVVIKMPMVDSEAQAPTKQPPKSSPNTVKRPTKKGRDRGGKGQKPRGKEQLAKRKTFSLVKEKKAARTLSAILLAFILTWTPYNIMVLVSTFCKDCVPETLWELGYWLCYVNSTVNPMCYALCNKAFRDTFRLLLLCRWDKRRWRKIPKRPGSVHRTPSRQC
Summary of the method: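 CHO cells stably expressing rat M1, pretreated 10 min with compound, then stimulated 30 min with carbachol at EC80 (200 nM) in LiCl-containing buffer pH 7.4; IP1 accumulation read by HTRF competition (665/620 nm).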

[4] = molecular target: Pyruvate kinase (Leishmania mexicana) (UniProt Q27686); test: qHTS Validation Assay for Inhibitors of Leishmania Mexicana Pyruvate Kinase (AID 945); details: purified L. mexicana pyruvate kinase, enzyme activity, E451W mutant enzyme; series mostly up to 57.5 µM
Pyruvate kinase (Leishmania mexicana), sequence (Q27686 2-499 E452W): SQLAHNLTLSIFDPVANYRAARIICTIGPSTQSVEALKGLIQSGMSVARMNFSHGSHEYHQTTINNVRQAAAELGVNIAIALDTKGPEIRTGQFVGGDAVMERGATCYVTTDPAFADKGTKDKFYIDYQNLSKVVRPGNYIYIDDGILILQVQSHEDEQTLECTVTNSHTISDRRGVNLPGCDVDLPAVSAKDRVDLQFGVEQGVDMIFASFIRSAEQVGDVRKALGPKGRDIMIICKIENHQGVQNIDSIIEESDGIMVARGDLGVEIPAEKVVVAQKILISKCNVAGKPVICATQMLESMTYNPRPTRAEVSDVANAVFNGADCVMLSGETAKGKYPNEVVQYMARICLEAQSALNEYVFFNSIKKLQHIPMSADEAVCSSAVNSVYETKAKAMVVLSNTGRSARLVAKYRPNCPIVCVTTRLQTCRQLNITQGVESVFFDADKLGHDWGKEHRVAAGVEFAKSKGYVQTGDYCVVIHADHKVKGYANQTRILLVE
Summary of the method: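 Eight-point qHTS titrations; enzyme 0.2 nM LmPYK (E451W mutant); substrates 0.5 mM PEP, 0.1 mM ADP; 7 mM MgCl2; 1 h room temperature; PKLight luminescence normalized to neutral control.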

[5] = qHTS Assay for Identification of Small Molecule Agonists for Thrombopoietin (TPO) Signaling Pathway (AID 917); details: TPO signaling pathway reporter cells, agonist qHTS, stimulated with TPO at its EC50; series mostly up to 38.5 µM
Summary of the method: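 Luminescence from a Glycoprotein IIb promoter–driven luciferase reporter served as read-out in murine Ba/F3 cells carrying the human TPO receptor. Cells, deprived of IL-3 overnight, received compounds with 26 pM TPO and were incubated 24 hrs at 37 C.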

[6] = molecular target: Muscarinic acetylcholine receptor M1 (Rattus norvegicus) (UniProt P08482); test: qHTS Assay for Antagonists of Acetylcholine Muscarinic M1 Receptor: Kinetic Measurement of Intracellular Calcium Response (AID 943); details: M1-expressing cells, kinetic intracellular calcium fluorescence; series mostly up to 35.3 µM; also: nearly all actives have a fitted effect of over 75% in size; also: potency is read from the fitted curve at half-maximal effect
Summary of the method: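 CHO cells expressing rat M1 receptor, Fluo-4 loaded, preincubated 10 min with compound, then stimulated with EC80 carbachol (100 nM final). Kinetic calcium fluorescence over 4 min; response taken as peak over basal signal.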

[7] = qHTS Assay for Identification of Small Molecule Agonists for Hypoxia Response Element Signaling Pathway (AID 914; active = well fitted activation curve with a large enough effect in the signal ratio, with a control signal flat, not every such curve was filed as active; the % refers to the signal ratio); details: ME-180 (cervical carcinoma) HRE-bla reporter, beta-lactamase ratio, CoCl2, 17 h; hits give high values
Summary of the method: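 HRE-bla ME-180 assay for agonist-like enhancement of an EC50 CoCl2 stimulus: 17 h at 37 degrees Celsius, CCF4 for 2.5 h, ratiometric 460/530 nm signal converted to %Activity and fitted to AC50.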

SMILES: COC(=O)[C@H]1[C@H]2C[C@@H]3c4[nH]c5cc(OC)ccc5c4CCN3C[C@H]2C[C@@H](OC(=O)c2cc(OC)c(OC)c(OC)c2)[C@@H]1OC
- Potency [1]: 31.6 µM (active)
- outcome [2]: inactive
- Potency [3]: 8.91 µM (active)
- Potency [4]: inactive

SMILES: OCCN1CCN(CCCN2c3ccccc3C=Cc3ccccc32)CC1
- outcome [5]: inactive
- Potency [6]: 3.16 µM (active) and 3.55 µM (active)
- Potency [3]: 3.55 µM (active) and 4.47 µM (active)
- Potency [4]: inactive

SMILES: O=C1CC2(CCCC2)CC(=O)N1CCCCN1CCN(c2ncccn2)CC1
- outcome [5]: inactive
- Potency [4]: inactive

SMILES: c1cc(CN2CCCCC2)cc(OCCCNc2nc3ccccc3s2)c1
- Potency [6]: 8.91 µM (active)
- Potency [3]: 14.1 µM (active)
- Potency [4]: inactive

SMILES: CCC(=O)c1ccc2c(c1)N(CCCN(C)C)c1ccccc1S2
- Potency [6]: 0.398 µM (active)
- Potency [3]: 1.41 µM (active)
- Potency [4]: inactive

SMILES: CCCCOCCOCCOCc1cc2c(cc1CCC)OCO2
- outcome [2]: inactive

SMILES: O=c1[nH]c(=O)n([C@H]2C[C@H](O)[C@@H](CO)O2)cc1Br
- outcome [5]: inactive
- outcome [2]: inactive
- Potency [6]: inactive
- Potency [4]: inactive

SMILES: C[N+](C)(C)CCOC(=O)CCC(=O)OCC[N+](C)(C)C
- outcome [5]: inactive
- Potency [4]: inactive

SMILES: CSc1ccc(C(=O)c2[nH]c(=O)[nH]c2C)cc1
- outcome [5]: inactive
- Potency [4]: inactive

SMILES: COCC(=O)O[C@]1(CCN(C)CCCc2nc3ccccc3[nH]2)CCc2cc(F)ccc2[C@@H]1C(C)C
- Potency [1]: 12.6 µM (active)
- Potency [4]: inactive

SMILES: CCc1c(C)[nH]c2c1C(=O)C(CN1CCOCC1)CC2 (stereo not drawn)
- outcome [5]: inactive
- Potency [3]: inactive
- Potency [4]: inactive

SMILES: C[C@]12C=CC(=O)C=C1CC[C@H]1[C@@H]3C[C@@H](O)[C@](O)(C(=O)CO)[C@@]3(C)C[C@H](O)[C@@]12F
- outcome [5]: inactive
- Potency [4]: inactive

SMILES: C[C@]12CCC(=O)C=C1CC[C@@H]1[C@@H]2CC[C@@]2(C)[C@H]1CC[C@]2(O)C(=O)CO
- outcome [5]: inactive
- Potency [4]: inactive

SMILES: CC(=O)Oc1cc(C(C)C)c(OCCN(C)C)cc1C
- outcome [5]: inactive
- Potency [3]: 12.6 µM (active)
- Potency [4]: inactive

SMILES: CCNC(=O)N1CCN(CCCC(c2ccc(F)cc2)c2ccc(F)cc2)CC1
- outcome [5]: inactive
- Potency [3]: 17.8 µM (active)
- Potency [4]: inactive

SMILES: COc1cc2c(cc1OC)-c1cc(=Nc3c(C)cc(C)cc3C)n(C)c(=O)n1CC2
- Potency [4]: inactive

SMILES: O=C1NCN(c2ccccc2)C12CCN(CCCC(c1ccc(F)cc1)c1ccc(F)cc1)CC2
- Potency [1]: 12.6 µM (active)
- Potency [4]: inactive

SMILES: C[C@]12CCC(=O)C=C1CC[C@@H]1[C@@H]2C(=O)C[C@@]2(C)[C@H]1CC[C@]2(O)C(=O)CO
- outcome [5]: inactive
- Potency [4]: inactive

SMILES: NCCCNCCSP(=O)(O)O
- outcome [5]: inactive
- Potency [4]: inactive

SMILES: CCc1cccc(N(C)C(N)=Nc2cccc3ccccc23)c1
- activation [7]: -13%
- Potency [4]: inactive

SMILES: C(=C\c1ccccc1)/CN1CCN(C(c2ccccc2)c2ccccc2)CC1
- outcome [5]: inactive
- Potency [4]: inactive

SMILES: CCOC(=O)c1cnc2c(cnn2CC)c1NN=C(C)C
- outcome [5]: inactive
- Potency [6]: inactive
- Potency [4]: inactive

SMILES: CCCCNc1c(C(=O)OCC)c(C)nc2c1cnn2CC
- Potency [3]: inactive
- Potency [4]: inactive

SMILES: NC(=Nc1ccccc1)Nc1ccccc1
- outcome [2]: inactive

SMILES: Cc1nc2sccn2c(=O)c1CCN1CCC(=C(c2ccc(F)cc2)c2ccc(F)cc2)CC1
- outcome [5]: inactive
- Potency [6]: 3.16 µM (active)
- Potency [3]: 15.8 µM (active)
- Potency [4]: inactive

SMILES: CN(C)CC/C=C1\c2ccccc2COc2ccccc21
- outcome [5]: inactive
- Potency [4]: inactive
